Experimental data taken from PubChem BioAssay (NCI).
About 79,000 compounds went through this panel and 15% of them were active in at least one assay; those are over-represented in the sample as a whole. Calls of active or inactive are those of the source. Cut-off read from the data, not from the text of the source: active = growth inhibition above about 70%; inactive = the rest.

Key:
[1] = NCI Yeast Anticancer Drug Screen. Data for the rad50 strain (AID 155);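 note: 0% = growth of vehicle-only cultures of the same strain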; conditions: S. cerevisiae rad50 strain growth inhibition; at 50.0 µM; hits give high values
Summary of the method: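 Yeast carrying a defined DNA repair defect were exposed to test compounds, and growth was compared with vehicle-treated controls to give percent inhibition.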

[2] = NCI Yeast Anticancer Drug Screen. Data for the mec2-1 strain (AID 157); conditions: S. cerevisiae mec2-1 strain, at 50.0 µM, hits give high values
Summary of the method: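 Growth inhibition is read against vehicle-treated controls after compound exposure of the mec2-1 yeast strain, which is defective in DNA damage repair or cell cycle control.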

[3] = NCI Yeast Anticancer Drug Screen. Data for the sgs1 mgt1 strain (AID 161);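 note: 0% = growth of cultures given vehicle only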; conditions: S. cerevisiae sgs1 mgt1 strain, at 50.0 µM, hits give high values
Summary of the method: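 Percent growth inhibition was derived by comparing compound-exposed mutant yeast with vehicle-exposed cultures. The strain carries alterations in DNA damage repair.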

[4] = NCI Yeast Anticancer Drug Screen. Data for the cln2 rad14 strain (AID 165);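 note: 0% = growth equal to vehicle treated cultures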; conditions: S. cerevisiae cln2 rad14 strain, at 50.0 µM, hits give high values
Summary of the method: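 Growth inhibition, relative to vehicle-treated controls, is the read-out. The test organism is a yeast strain with defined genetic alterations, cln2 rad14.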

[5] = NCI Yeast Anticancer Drug Screen. Data for the bub3 strain (AID 167); conditions: S. cerevisiae bub3 mutant strain, at 50.0 µM, hits give high values
Summary of the method: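 Compounds were applied to a genetically altered yeast strain carrying a cell-cycle control defect. Growth inhibition was scored against vehicle-treated controls.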

[6] = NCI Yeast Anticancer Drug Screen. Data for the mlh1 rad18 strain (AID 175); conditions: S. cerevisiae mlh1 rad18 strain growth inhibition; at 50.0 µM; hits give high values
Summary of the method: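 Cells of a genetically altered yeast strain, deficient in DNA damage repair, were treated with compound. Their growth was then compared with that of vehicle-treated cultures to give inhibition.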

Measured: growth inhibition

CCc1cccc(CC)c1NC(=O)/C=C/C(=O)O
inactive: [1] -12.6% | [2] 3.45% | [3] -4.75% | [4] -46.6% | [5] -4.2% | [6] 4.1%

CC(=O)OC1CCC2=C3CCC4(C)C(=O)CCC4C3C(O)C2(C)C1 (stereo unspecified)
inactive: [1] 0.05% | [2] -2% | [3] -5.3% | [4] -5.2% | [5] -14.3% | [6] -9.5%

COc1ccc2c(c1)OC(c1cccnc1)C(c1ccccc1)C2=O (stereo unspecified)
inactive: [1] -5.45% | [2] -27.9% | [3] 17.9% | [4] 15.4% | [5] 16.1% | [6] -0.05%

COc1cc(-c2cc(-c3cc([N+](=O)[O-])c(/C=N/NC(=O)c4ccncc4)o3)ccc2OC)ccc1C
inactive: [1] 17.5% | [2] 8.2% | [3] -8.1% | [4] 26.9% | [5] 11.2% | [6] 8.3%

CC(=O)O[C@@H]1[C@H]2[C@@H](OC(=O)c3ccccc3)[C@@H](C)C[C@]2(O)[C@H](OC(C)=O)[C@@]2(C)[C@@H]3CC(C)(C)C(=O)[C@]3(OC(C)=O)C[C@@]12C
inactive: [1] 25% | [2] 31.1% | [3] 6.4% | [4] 5.3% | [5] 15.2% | [6] 39.4%

Cc1ccc2nc(-c3ccc(-c4nc5ccc(C)cc5o4)c(O)c3)oc2c1
inactive: [1] -36.3% | [2] -14.4% | [3] -27.1% | [4] 2.95% | [5] -17.2% | [6] -24.8%

c1ccc(Cn2cccc2N=Nc2ccccc2)cc1
inactive: [1] 26.4% | [2] 2.8% | [3] 6.55% | [4] 6.8% | [5] -4% | [6] 14.3%

O=C(COc1ccccc1)OC1CCCC1
inactive: [1] 17.6% | [2] -13.4% | [3] -9.8% | [4] -1.9% | [5] -3.05% | [6] 4.55%

Cn1c(=O)c(Br)c(C=O)n(CCO[N+](=O)[O-])c1=O
inactive: [1] -8.25% | [2] 32% | [3] 3.85% | [4] 15.6% | [5] 38.6% | [6] -27.6%

Cc1ncc(CO)c(CN)c1O
inactive: [1] -0.55% | [2] -21.4% | [3] -38% | [4] -23.4% | [5] -28.4% | [6] -1.75%

C(=N\N=C\c1ccccn1)/c1ccccn1
inactive: [1] 9.65% | [2] -6.95% | [3] 5.5% | [4] 4.8% | [5] -3.7% | [6] 26.2%

COC(=O)CCc1ccc(N)cc1
inactive: [1] 4.85% | [2] -2.95% | [3] 9.5% | [4] -4.3% | [5] -2.1% | [6] 2.9%

O=C(O)C1=NN(c2cc(Cl)c(S(=O)(=O)O)cc2Cl)C(=O)C1
inactive: [1] -33.2% | [2] -45.1% | [3] -14.1% | [4] 6.1% | [5] -5.85% | [6] -32.9%

CCc1cc2c(ccc3ccccc32)c2c1CCC2
inactive: [1] -11.6% | [2] -11.7% | [3] -1.8% | [4] -17.1% | [5] 5.3% | [6] 1.6%

CCOC(=O)Cc1nnc2n(-c3ccccc3)c(=O)c3ccccc3n12
inactive: [1] -23.6% | [2] -15.3% | [3] -21.7% | [4] 11.8% | [5] -21.9% | [6] -74.2%

Cc1nc(Cc2ccc(O)c(O)c2)c(C)o1
inactive: [1] 6.7% | [2] 13.9% | [3] 3.95% | [4] -17.2% | [5] -18% | [6] 8.2%

CN(C)c1nc(S(C)(=O)=O)nc2nc(S(C)(=O)=O)[nH]c12
inactive: [1] 2.45% | [2] -19.1% | [3] -4% | [4] -47% | [5] 1.95% | [6] -17.6%

Cn1c(Cl)c(C=O)c(=O)n(C)c1=O
inactive: [1] 17.8% | [2] -4.7% | [3] -5.95% | [4] -0.45% | [5] 7% | [6] -2.55%

Fc1cccc(-c2nnc(-c3ccccc3)o2)c1
inactive: [1] 34.1% | [2] 23.1% | [3] 28.9% | [4] 19.4% | [5] 37.8% | [6] -1.65%

COc1ccc(CC(=O)NCCc2ccc(OC)c(OC)c2OC)cc1
inactive: [1] 8.95% | [2] -34.7% | [3] -30% | [4] 8.3% | [5] -10.7% | [6] -32.8%

N#C/C(=C\c1ccc(C#N)cc1)C(=O)O
inactive: [1] -16.6% | [2] -3.1% | [3] -30% | [4] 2.75% | [5] -14.4% | [6] 9.55%

[O-][n+]1onc2c1CCC(=N\O)/C2=N/Nc1ccccc1
inactive: [1] -1.55% | [2] -1.05% | [3] -15.1% | [4] 34.9% | [5] 18.6% | [6] 11.3%

CC(C)(C)OC(=O)N1CCc2c([nH]oc2=O)C1
inactive: [1] -1.25% | [2] -8.55% | [3] -3.5% | [4] -17.6% | [5] 10.6% | [6] -3.8%

CC(=O)Oc1ccc2c(c1)Cc1cc([N+](=O)[O-])ccc1-2
inactive: [1] 8.45% | [2] 14.2% | [3] 14.9% | [4] -9.5% | [5] 32.7% | [6] 20.6%

COc1cc(=O)n2c3ccccc3n(C)c2c1C#N
inactive: [1] -9.75% | [2] -16.9% | [3] -0.95% | [4] -0.25% | [5] -4.35% | [6] 41.8%

C=CCSc1nc2c(=O)n(C)c(=O)n(C)c2n1C
inactive: [1] -11.3% | [2] -3.55% | [3] -6.85% | [4] -27.3% | [5] -6.8% | [6] 7.15%

CCOc1ccc(C(=O)OCCCl)cc1
inactive: [1] 9.85% | [2] 0.75% | [3] -3.1% | [4] 5.25% | [5] 6.75% | [6] 10.6%

COC(=O)/C=C(/N)CC(=O)OC
inactive: [1] 16.9% | [2] -25.4% | [3] -8.35% | [4] 10.9% | [5] -15.9% | [6] 1.75%

CN(C)C(=O)OC1CCCCC1
inactive: [1] -8.1% | [2] -9.4% | [3] -18.8% | [4] -18.7% | [5] -19.6% | [6] -12.6%

COC1OC(COC(c2ccccc2)(c2ccccc2)c2ccccc2)C2OC12 (stereo unspecified)
inactive: [1] 44.1% | [2] 5.15% | [3] 22.6% | [4] 11% | [5] 1.3% | [6] 19.7%

Cc1nn2c(=O)n(-c3cccc(-n4nnc5c(-c6ccccc6)c(C)nn5c4=O)c3C)nnc2c1-c1ccccc1
inactive: [1] 33.9% | [2] 40.4% | [3] 30.2% | [4] 46.1% | [5] 43.2% | [6] 43.9%

CC[N+](CC)(CC)Cc1cc2ccccc2n1C(=O)OC
inactive: [1] -9.25% | [2] -24.4% | [3] -25.8% | [4] -1.4% | [5] -12.2% | [6] -28.9%

Cc1cc(N(CCC#N)CCC#N)ccc1/C=C(\NC(=O)/C=C/c1ccccc1)NC(=O)Nc1ccc(Cl)cc1
inactive: [1] 13.5% | [2] 2.75% | [3] -17.9% | [4] 10.8% | [5] 12.5% | [6] 29.2%

O=C1OC(C(O)C(O)C(O)CO)C(O)C1O (stereo unspecified)
inactive: [1] -9.65% | [2] -29.9% | [3] -11.7% | [4] -40.2% | [5] 28.3% | [6] 4.65%

COC1(OC)c2no[n+]([O-])c2C(OC)(OC)c2c1no[n+]2[O-]
inactive: [1] -11.7% | [2] -4.8% | [3] -6.35% | [4] 19.1% | [5] 20.6% | [6] -4.35%

O=C1C=CC(=NN=c2c3ccccc3oc3ccccc23)C=C1
inactive: [1] -11.3% | [2] -3.35% | [3] 4% | [4] -20.9% | [5] 12.7% | [6] 0.1%

Cc1ccccc1S(=O)(=O)NC1c2ccccc2Oc2ccccc21
inactive: [1] -9.85% | [2] -3.7% | [3] -5.3% | [4] -12.1% | [5] 2.5% | [6] -7.9%

COc1ccc(C(=O)NC(=S)Nc2cc(C(F)(F)F)ccc2Cl)cc1
active: [4] 84.8%
inactive: [1] -18.6% | [2] 0.1% | [3] -11.2% | [5] -3.8% | [6] 11.7%

CCOP(=O)(OCC)C1OCC(O)C(C2OC(P(=O)(OCC)OCC)OCC2O)O1 (stereo unspecified)
inactive: [1] 7.95% | [2] 4.4% | [3] 2.45% | [4] 0.85% | [5] -1.55% | [6] 7.25%

Nc1ncnc2c1N=C(c1ccccc1)CC(c1ccccc1)N2 (stereo unspecified)
inactive: [1] -8.75% | [2] -5.15% | [3] -4.15% | [4] 3.15% | [5] -35.4% | [6] 2.6%

O=c1[nH]c(=S)[nH]c2[nH]c(=S)ncc12
inactive: [1] -26.8% | [2] -43.1% | [3] -31.8% | [4] 1.9% | [5] -13.1% | [6] -15.1%
